# Laboratory results published in PubChem BioAssay AID1963316 (National Center for Advancing Translational Sciences (NCATS), 2024).
# Inconclusive results are not listed. Values without a mark were called inactive. Activity calls are given as the source filed them. The call rests on the fitted dose curve.
# Biological target: Tyrosine-protein kinase ABL1 (Homo sapiens) (UniProt P00519)
# Assay: ABL1 kinase (ABL1-N-HiBiT) SDR gain of signal screen - plus ATP
# Conditions: purified ABL1-N-HiBiT enzyme, HiBiT luminescence with 50 uM ATP, 30 min; series mostly up to 57.5 µM; signal gain, positive = increase: at the top concentration
# Summary of the method: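 ABL1-N-HiBiT protein (10 nM final) with 50 uM ATP incubated with compounds for 30 min at RT, protected from light. Nano-Glo HiBiT reagent then added for 10 min; luminescence read on CCD imager, with DMSO neutral and imatinib positive controls.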
# Chain of Tyrosine-protein kinase ABL1 (Homo sapiens) (P00519 whole entry, looked up): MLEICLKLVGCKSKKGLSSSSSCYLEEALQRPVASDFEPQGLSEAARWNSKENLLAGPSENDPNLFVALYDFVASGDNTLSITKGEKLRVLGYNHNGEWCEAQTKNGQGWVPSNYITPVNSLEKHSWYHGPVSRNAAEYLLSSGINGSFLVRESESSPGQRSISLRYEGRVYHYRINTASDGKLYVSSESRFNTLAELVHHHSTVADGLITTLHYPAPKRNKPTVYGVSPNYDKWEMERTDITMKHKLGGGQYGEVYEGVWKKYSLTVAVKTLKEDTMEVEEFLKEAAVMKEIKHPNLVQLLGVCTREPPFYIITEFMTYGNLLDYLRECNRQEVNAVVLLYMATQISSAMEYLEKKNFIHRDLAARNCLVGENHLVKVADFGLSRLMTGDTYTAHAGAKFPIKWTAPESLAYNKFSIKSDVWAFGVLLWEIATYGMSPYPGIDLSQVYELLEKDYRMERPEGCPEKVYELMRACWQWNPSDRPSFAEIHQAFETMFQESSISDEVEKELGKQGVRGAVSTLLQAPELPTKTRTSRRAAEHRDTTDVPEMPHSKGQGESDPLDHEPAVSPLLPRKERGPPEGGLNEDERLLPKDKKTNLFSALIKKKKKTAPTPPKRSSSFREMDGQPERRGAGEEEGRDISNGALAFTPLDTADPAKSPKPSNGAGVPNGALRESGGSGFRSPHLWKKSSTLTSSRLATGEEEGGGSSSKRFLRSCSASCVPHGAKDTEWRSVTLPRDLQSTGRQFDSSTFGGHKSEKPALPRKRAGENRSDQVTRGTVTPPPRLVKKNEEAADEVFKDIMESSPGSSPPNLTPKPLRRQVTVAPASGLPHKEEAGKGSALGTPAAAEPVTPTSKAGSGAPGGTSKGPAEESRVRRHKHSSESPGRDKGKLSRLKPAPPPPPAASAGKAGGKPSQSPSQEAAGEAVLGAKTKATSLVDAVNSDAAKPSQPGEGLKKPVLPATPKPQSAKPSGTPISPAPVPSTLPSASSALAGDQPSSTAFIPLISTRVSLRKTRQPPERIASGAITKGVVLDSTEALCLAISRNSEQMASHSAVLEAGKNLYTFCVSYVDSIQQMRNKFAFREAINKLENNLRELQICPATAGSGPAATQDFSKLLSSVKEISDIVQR
Compound,"signal gain, positive = increase [%]",Potency
COc1ccc(-n2c(SCC#N)nc3sc4c(c3c2=O)CCCC4)cc1,-1.47,–
Cn1cc(-c2cc3c(N4CCN(c5ncc([C@@](C)(N)c6ccc(F)cc6)cn5)CC4)ncnn3c2)cn1,–,10.3 µM (active)
Nc1nc(NCCNc2ncc(-n3ccnc3)c(-c3ccc(Cl)cc3Cl)n2)ccc1[N+](=O)[O-],-26.8,–
NC1(C(=O)N[C@@H](CCO)c2ccc(Cl)cc2)CCN(c2ncnc3[nH]ccc23)CC1,11.3,–
c1ccc(-c2oc3ncnc(NC[C@@H]4CCCO4)c3c2-c2ccccc2)cc1,4.37,–
S=C(NCc1ccc2c(c1)OCO2)N1CCN(c2ncnc3c2oc2ccccc23)CC1,2.4,–
